Test results: a collection of fitness landscapes (doi:10.1126/science.1257360)
Whole data set: some 140,000 sequences, median “enrichment ratio after two sorts for PhoP signalling” near 0, cut for the highest 2% near 11. What follows is part of a selection rich in the highest values, with near analogues and random picks from the rest.

B1: PhoQ; a variant is named by its letters at X, in order, P23837 (parent)
chain: MKKLLRLFFPLSLRVRFLLATAAVVLVLSLAYGMVALIGYSVSFDKTTFRLLRGESNLFYTLAKWENNKLHVELPENIDKQSPTMTLIYDENGQLLWAQRDVPWLMKMIQPDWLKSNGFHEIEADVNDTSLLLSGDHSIQQQLQEVREDDDDAEMTHSVAVNVYPATSRMPKLTIVVVDTIPVELKSSYMVWSWFIYVLSANLLLVIPLLWVAAWWSLRPIEALAKEVRELEEHNRELLNPATTRELTSLVRNLNRLLKSERERYDKYRTTLTDLTHSLKTPLXXLQXXLRSLRSEKMSVSDAEPVMLEQISRISQQIGYYLHRASMRGGTLLSRELHPVAPLLDNLTSALNKVYQRKGVNISLDISPEISFVGEQNDFVEVMGNVLDNACKYCLEFVEISARQTDEHLYIVVEDDGPGIPLSKREVIFDRGQRVDTLRPGQGVGLAVAREITEQYEGKIVAGESMLGGARMEVIFGRQHSAPKDE

Variants of: B1
Experiment: enrichment ratio after two sorts for PhoP signalling (ratio (wild type AVST 3.29)); higher = more functional
Conditions: with PhoP (E. coli)

Variant | enrichment ratio
EVAW | ≤ 0.25
DHDV | ≤ 0.25
YAYW | ≤ 0.25
ANRY | ≤ 0.25
RTRT | ≤ 0.25
WPGL | ≤ 0.25
ASNL | 4.93
KSVG | ≤ 0.25
ASMG | 17.6
KSAF | ≤ 0.25
ASVC | 5.25
AHAF | ≤ 0.25
ASAF | 15.1
ASMW | 5.78
ASMD | ≤ 0.25
ASVG | 14.7
ASQN | ≤ 0.25
ASMN | 19.6
VSHV | ≤ 0.25
ELII | ≤ 0.25
DHGN | ≤ 0.25
NHFI | ≤ 0.25
QTFL | 1.72
YDLL | ≤ 0.25

Variant | enrichment ratio
QRFQ | ≤ 0.25
EHKV | ≤ 0.25
LCMI | ≤ 0.25
IHER | ≤ 0.25
LAPE | ≤ 0.25
VIMD | ≤ 0.25
ASVI | 5.75
ASVP | ≤ 0.25
ASSI | 15.8
AITG | 11.5
ASRK | ≤ 0.25
KSMK | ≤ 0.25
VHTG | ≤ 0.25
AMTG | 2.78
ASMK | 17
ASVM | 12.1
VRSI | ≤ 0.25
ASMA | 2.9
YVIL | ≤ 0.25
LYCG | ≤ 0.25
RRIS | ≤ 0.25
NHAY | ≤ 0.25
QIHN | ≤ 0.25
YWDR | ≤ 0.25

Variant | enrichment ratio
YHEQ | ≤ 0.25
IKMW | ≤ 0.25
ASMS | 5.31
ASIG | 12
KSVE | ≤ 0.25
ASMI | 13.5
ASHE | ≤ 0.25
ASTG | 14.7
ASWG | ≤ 0.25
ASMV | 7.76
ASEG | ≤ 0.25
ASVE | 21.7
PNRW | ≤ 0.25
LAVR | ≤ 0.25
IMSG | ≤ 0.25
RHEW | ≤ 0.25
QSKD | ≤ 0.25
VADS | ≤ 0.25
DWYQ | ≤ 0.25
YRSW | ≤ 0.25
ICAS | ≤ 0.25
MAAS | 1.31
TMAS | 15
MTAS | 12

Variant | enrichment ratio
DMAS | ≤ 0.25
KMAS | ≤ 0.25
YTAS | ≤ 0.25
MFAS | ≤ 0.25
MMAS | 15.4
MCAS | 14
MKAS | ≤ 0.25
VCAS | ≤ 0.25
NQNV | ≤ 0.25
NTIL | ≤ 0.25
MCAI | 8.95
GQFV | ≤ 0.25
PTRG | ≤ 0.25
IQLY | ≤ 0.25
QVYW | ≤ 0.25
GCPS | ≤ 0.25
FSMN | 1.56
KSMN | ≤ 0.25
TSMN | 12.3
GGMN | ≤ 0.25
NHMN | ≤ 0.25
SHMN | ≤ 0.25
RGMN | ≤ 0.25
TGMN | 34.8

Variant | enrichment ratio
THMN | 12.7
RHML | ≤ 0.25
RVMN | ≤ 0.25
GNFW | ≤ 0.25
LDMA | ≤ 0.25
ESWV | ≤ 0.25
KCLD | ≤ 0.25
RANI | ≤ 0.25
GSCL | 21.5
GSCV | 16.6
GSMW | ≤ 0.25
GSCI | 10.8
GSWV | ≤ 0.25
GSCA | 0.424
GSCS | 5.76
GSIV | 8.6
GSMV | 17.2
FTHE | ≤ 0.25
HIYR | ≤ 0.25
AWLF | ≤ 0.25
YRSQ | ≤ 0.25
HSMV | 17
HSMW | ≤ 0.25
HSMH | ≤ 0.25

Variant | enrichment ratio
HSWV | ≤ 0.25
HSMG | 1.29
HSMI | 17.4
WYLH | ≤ 0.25
TLFF | ≤ 0.25
AINV | ≤ 0.25
SNRK | ≤ 0.25
QKYP | ≤ 0.25
IVDD | ≤ 0.25
VLPC | ≤ 0.25
HDDH | ≤ 0.25
WDDD | ≤ 0.25
SDSC | 2.35
CMSC | 39.5
SQSC | 11.7
STSC | 11.6
SRSC | ≤ 0.25
MMSC | ≤ 0.25
KQSC | ≤ 0.25
YTSC | ≤ 0.25
TLSC | 8.65
FVKG | ≤ 0.25
PVCQ | ≤ 0.25
MPMY | ≤ 0.25

Variant | enrichment ratio
HPTD | ≤ 0.25
MFHP | ≤ 0.25
IYSH | ≤ 0.25
TGNT | 15.8
GGNY | ≤ 0.25
GGAT | ≤ 0.25
AKAH | 4.55
RGNY | ≤ 0.25
TGAT | 18.1
TGAH | 9.14
RGAT | ≤ 0.25
RGNT | ≤ 0.25
TGNY | 16.9
GGNT | ≤ 0.25
AGAH | 11.2
IMPT | ≤ 0.25
STPE | ≤ 0.25
SDDK | ≤ 0.25
DTVG | ≤ 0.25
MNVA | ≤ 0.25
LNLH | ≤ 0.25
MLMR | ≤ 0.25
CQVY | 5.8
AGKR | ≤ 0.25

Variant | enrichment ratio
AGDT | ≤ 0.25
CQNY | 12.1
AGAT | 11.3
CQWS | ≤ 0.25
IKGI | ≤ 0.25
DLMM | ≤ 0.25
RFVW | ≤ 0.25
QQLG | 2.01
LTCG | ≤ 0.25
TTCT | 12.8
YTCV | ≤ 0.25
TTCS | 18.7
YTCG | ≤ 0.25
ITCV | ≤ 0.25
YTCT | ≤ 0.25
ITCT | ≤ 0.25
TTCV | 17.3
ITCS | ≤ 0.25
TTCG | 30.3
YTCS | ≤ 0.25
ATPS | ≤ 0.25
KDFS | ≤ 0.25
PMMQ | ≤ 0.25
YYTW | ≤ 0.25

Variant | enrichment ratio
RVTP | ≤ 0.25
FDKV | ≤ 0.25
TTCI | 15.8
TTCE | 8.85
TTCK | 5.62
LIVW | ≤ 0.25
ATSF | 11.9
CTSF | 3.85
ATSM | 16.9
YDSM | ≤ 0.25
ITSF | ≤ 0.25
AIMF | 0.847
ATMF | 16
GTSM | 10.6
ATHF | ≤ 0.25
PAWP | ≤ 0.25
TTFE | ≤ 0.25
AKLY | 19.7
HKLY | ≤ 0.25
AILY | 1.94
GNLY | 3.04
ANLY | 12
KKLY | ≤ 0.25
AYLY | ≤ 0.25

Variant | enrichment ratio
TKLY | 16.4
DNLY | ≤ 0.25
LENP | ≤ 0.25
YGNS | ≤ 0.25
ELCS | ≤ 0.25
SDHR | ≤ 0.25
RTCY | ≤ 0.25
FQWN | ≤ 0.25
KCYS | ≤ 0.25
MCYS | 12.8
STYS | 0.267
MEYS | 25.6
QRYS | ≤ 0.25
MLYS | ≤ 0.25
QEYS | 37
MMYS | ≤ 0.25
MKYS | ≤ 0.25
LVRD | ≤ 0.25
RKTS | ≤ 0.25
MAFY | 5.02
VGMG | ≤ 0.25
GGMD | ≤ 0.25
TGMI | 13.2
VGMW | ≤ 0.25

Variant | enrichment ratio
LGMI | 12.6
RGMI | ≤ 0.25
LGMS | ≤ 0.25
NGMI | 0.49
GGMI | 12.3
LGMA | ≤ 0.25
VGMI | 20.4
NIMI | ≤ 0.25
DSTD | ≤ 0.25
HLRM | ≤ 0.25
IPWT | ≤ 0.25
WPQK | ≤ 0.25
TMAW | ≤ 0.25
WDLT | ≤ 0.25
GWGM | ≤ 0.25
HMWI | ≤ 0.25
PRFL | ≤ 0.25
DFQL | ≤ 0.25
AGMG | ≤ 0.25
AGMS | 3.53
AGMI | 16.4
NSFT | ≤ 0.25
YKQH | ≤ 0.25
HDPL | ≤ 0.25

Variant | enrichment ratio
TNSV | 19.4
ANSV | 7.03
MNIV | ≤ 0.25
LNSV | ≤ 0.25
MNSK | ≤ 0.25
MNSV | 16.9
QING | ≤ 0.25
PDEL | ≤ 0.25
TSHN | 0.659
ENQD | ≤ 0.25
KSTQ | ≤ 0.25
NNTQ | ≤ 0.25
TMTQ | 14.3
LCTQ | ≤ 0.25
TGTQ | 17.7
HKTQ | ≤ 0.25
TMLA | 2.72
TKTQ | 12.6
TSTQ | 16
MKTQ | ≤ 0.25
NGTQ | ≤ 0.25
MMTQ | ≤ 0.25
LGMC | ≤ 0.25
NWTN | ≤ 0.25

Variant | enrichment ratio
VCIS | 0.315
QCCN | ≤ 0.25
PNLQ | 1.01
SPYC | ≤ 0.25
YNMF | ≤ 0.25
LKVT | ≤ 0.25
SFHI | ≤ 0.25
VLMY | ≤ 0.25
EGRC | ≤ 0.25
EQYD | ≤ 0.25
NMTQ | ≤ 0.25
SQTQ | 11.3
SLTQ | 6.15
KYTQ | ≤ 0.25
TITQ | 12.5
SGTQ | 17.4
STTQ | 6.67
TILA | 4.43
SGTW | ≤ 0.25
